Data as given in the supplement of paper PMC10849652.
Targets with a hit are over-represented here; the source holds about 8,800 in all. About 0.5% of all pairs of compound and target were hits. A number with no mark means an inactive call.

What was measured:
Test in all cases: log2 fold change, soluble protein after heating vs DMSO (PISA); higher = thermal stabilisation; K562 lysate, 10 uM; active = over 0.2 and 3.5 SD of the protein, either way, in both replicates (recomputed)
[1] = compound: CCCS(=O)(=O)Nc1ccc(F)c(C(=O)c2c[nH]c3ncc(-c4ccc(Cl)cc4)cc23)c1F [vemurafenib]
Outline: (§1)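 Soluble protein was defined as the supernatant remaining after 21,000xg for 90 min, following pooling of heated aliquots and adjustment to 0.5% NP-40 at 4°C. Before that, crude K562 extract at 1 mg/mL protein in PBS pH 7.4 with 1 mM MgCl2 was treated with 10 μM compound for 30 min and heated for 3 min across 48°C-58°C. Quantification used TMTpro 16plex LC-MS/MS with channel sums equalised, and values are log-two fold changes in thermal stability relative to solvent controls from duplicates.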

[2] = compound: CCCS(=O)(=O)Nc1ccc(F)c(C(=O)c2c[nH]c3ncc(Cl)cc23)c1F
Outline: as §1

[3] = compound: CCN(CCCOc1ccc2c(Nc3cc(CC(=O)Nc4cccc(F)c4)[nH]n3)ncnc2c1)CCOP(=O)(O)O [barasertib]
Outline: as §1

[4] = compound: CC[C@@H]1C(=O)N(C)c2cnc(Nc3ccc(C(=O)NC4CCN(C)CC4)cc3OC)nc2N1C1CCCC1
Outline: as §1

[5] = compound: CC[C@@H]1C(=O)N(C)c2cnc(Nc3ccc(C(=O)N[C@H]4CC[C@H](N5CCN(CC6CC6)CC5)CC4)cc3OC)nc2N1C(C)C [volasertib]
Outline: as §1

[6] = compound: CCn1c(C(=O)N(C2CC2)C2CC2)cc2c3c(ncn3C)c(Nc3cc(C)n(C)n3)nc21
Outline: as §1

[7] = compound: CCn1cc(-c2ccnc3[nH]c(-c4cccc(CN(C)C)c4)cc23)c(-c2ccc(NC(=O)N(C)C)cc2)n1
Outline: as §1

[8] = compound: CN1CCC(CNc2ccc3ncc(-c4cccc(OC(F)(F)F)c4)n3n2)CC1
Outline: as §1

[9] = compound: CN1CCN(CCOc2cc(OC3CCOCC3)c3c(Nc4c(Cl)ccc5c4OCO5)ncnc3c2)CC1 [saracatinib]
Outline: as §1

[10] = compound: CN1CCN(c2nc(C3=C(c4c[nH]c5ccccc45)C(=O)NC3=O)c3ccccc3n2)CC1 [sotrastaurin]
Outline: as §1

[11] = compound: CN1CC[C@H](c2c(O)cc(O)c3c(=O)cc(-c4ccccc4Cl)oc23)[C@H](O)C1 [alvocidib]
Outline: as §1

[12] = compound: CN1CCc2c(c3ccccc3n2Cc2ccc(C(=O)NO)cc2)C1 [Tubastatin A]
Outline: as §1

[13] = compound: CNC(=O)C1=CC=CC=C1NC2=NC(=NC=C2Cl)NC3=C(C=C(C=C3)N4CCOCC4)OC
Outline: as §1

[14] = compound: CNC(=O)c1ccc(Nc2ncc(C(F)(F)F)c(NCc3nccnc3N(C)S(C)(=O)=O)n2)cc1 [defactinib]
Outline: as §1

[15] = compound: CNc1nc(-c2ccc3c(N)n[nH]c3c2)cc(N2C[C@@H](C(=O)NC3CCCCC3)CC[C@H]2C)n1
Outline: as §1

[16] = compound: COC(=O)N[C@@H](C)CNc1nccc(-c2cn(C(C)C)nc2-c2cc(Cl)cc(NS(C)(=O)=O)c2F)n1 [encorafenib]
Outline: as §1

[17] = compound: COC(=O)[C@H](CCSC)NC(=O)C1=C(C=C(C=C1)NC[C@H](CS)N)C2=CC=CC=C2
Outline: as §1

[18] = compound: COc1cc(Nc2ncc3c(n2)-c2ccc(Cl)cc2C(c2c(F)cccc2OC)=NC3)ccc1C(=O)O [alisertib]
Outline: as §1

[19] = compound: COc1cc2nc(-c3cc(F)ccc3O)nc(N[C@@H]3CNC[C@H]3C(C)(C)O)c2cc1OC
Outline: as §1

[20] = compound: COc1cc2ncnc(Nc3ccc(F)c(Cl)c3)c2cc1OCCCN1CCOCC1 [gefitinib]
Outline: as §1

Chain of UniProt P39880 (P39880 whole entry, looked up): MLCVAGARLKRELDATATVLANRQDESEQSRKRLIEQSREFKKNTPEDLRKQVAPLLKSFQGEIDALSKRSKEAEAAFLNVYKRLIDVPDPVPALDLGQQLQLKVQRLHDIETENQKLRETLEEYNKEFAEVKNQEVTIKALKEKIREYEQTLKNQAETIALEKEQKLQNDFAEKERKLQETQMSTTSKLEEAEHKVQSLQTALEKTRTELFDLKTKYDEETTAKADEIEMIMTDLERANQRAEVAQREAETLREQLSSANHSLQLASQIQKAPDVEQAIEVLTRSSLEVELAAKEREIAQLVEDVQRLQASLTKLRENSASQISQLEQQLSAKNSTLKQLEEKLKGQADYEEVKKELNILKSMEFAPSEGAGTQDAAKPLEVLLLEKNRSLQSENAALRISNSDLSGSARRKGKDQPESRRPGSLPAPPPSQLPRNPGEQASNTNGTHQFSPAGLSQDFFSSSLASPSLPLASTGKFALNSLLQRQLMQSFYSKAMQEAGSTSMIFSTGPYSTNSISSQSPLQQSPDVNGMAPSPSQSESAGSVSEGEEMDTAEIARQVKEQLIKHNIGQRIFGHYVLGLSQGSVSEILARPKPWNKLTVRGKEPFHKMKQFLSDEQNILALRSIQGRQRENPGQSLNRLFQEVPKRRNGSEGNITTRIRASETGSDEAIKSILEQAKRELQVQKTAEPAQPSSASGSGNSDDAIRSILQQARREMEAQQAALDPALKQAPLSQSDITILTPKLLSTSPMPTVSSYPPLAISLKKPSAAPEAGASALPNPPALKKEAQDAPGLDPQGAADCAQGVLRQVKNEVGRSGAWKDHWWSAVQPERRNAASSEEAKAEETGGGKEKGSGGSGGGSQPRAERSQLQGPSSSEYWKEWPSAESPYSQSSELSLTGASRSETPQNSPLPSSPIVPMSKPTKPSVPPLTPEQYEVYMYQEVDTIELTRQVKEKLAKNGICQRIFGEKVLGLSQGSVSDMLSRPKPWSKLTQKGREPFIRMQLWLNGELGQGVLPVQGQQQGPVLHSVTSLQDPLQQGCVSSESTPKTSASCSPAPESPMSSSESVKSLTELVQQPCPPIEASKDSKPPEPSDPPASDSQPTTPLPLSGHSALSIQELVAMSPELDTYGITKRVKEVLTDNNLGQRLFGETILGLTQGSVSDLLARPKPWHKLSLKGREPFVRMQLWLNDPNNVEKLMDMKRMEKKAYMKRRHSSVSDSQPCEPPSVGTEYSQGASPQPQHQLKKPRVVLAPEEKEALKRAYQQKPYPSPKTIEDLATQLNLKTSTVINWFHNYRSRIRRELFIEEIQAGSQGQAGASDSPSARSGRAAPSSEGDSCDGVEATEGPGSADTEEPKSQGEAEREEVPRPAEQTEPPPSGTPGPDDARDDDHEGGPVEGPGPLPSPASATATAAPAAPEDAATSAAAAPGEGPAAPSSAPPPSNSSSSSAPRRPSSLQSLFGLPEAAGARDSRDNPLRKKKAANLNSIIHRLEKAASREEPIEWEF
Chain of UniProt Q9UBM7 (Q9UBM7 whole entry, looked up): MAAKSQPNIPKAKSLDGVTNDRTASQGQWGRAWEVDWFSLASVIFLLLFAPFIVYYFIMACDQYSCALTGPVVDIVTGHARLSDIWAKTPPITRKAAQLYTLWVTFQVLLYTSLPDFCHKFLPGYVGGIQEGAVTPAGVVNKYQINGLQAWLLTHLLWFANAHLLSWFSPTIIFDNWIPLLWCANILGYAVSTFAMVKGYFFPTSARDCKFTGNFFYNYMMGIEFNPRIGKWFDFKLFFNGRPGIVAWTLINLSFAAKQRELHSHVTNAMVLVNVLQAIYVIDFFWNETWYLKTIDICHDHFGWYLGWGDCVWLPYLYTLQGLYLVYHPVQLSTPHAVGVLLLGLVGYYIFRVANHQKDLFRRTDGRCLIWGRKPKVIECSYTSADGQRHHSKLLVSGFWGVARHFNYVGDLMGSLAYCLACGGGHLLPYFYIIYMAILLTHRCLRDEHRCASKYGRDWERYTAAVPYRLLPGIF
Chain of UniProt Q14008 (Q14008 whole entry, looked up): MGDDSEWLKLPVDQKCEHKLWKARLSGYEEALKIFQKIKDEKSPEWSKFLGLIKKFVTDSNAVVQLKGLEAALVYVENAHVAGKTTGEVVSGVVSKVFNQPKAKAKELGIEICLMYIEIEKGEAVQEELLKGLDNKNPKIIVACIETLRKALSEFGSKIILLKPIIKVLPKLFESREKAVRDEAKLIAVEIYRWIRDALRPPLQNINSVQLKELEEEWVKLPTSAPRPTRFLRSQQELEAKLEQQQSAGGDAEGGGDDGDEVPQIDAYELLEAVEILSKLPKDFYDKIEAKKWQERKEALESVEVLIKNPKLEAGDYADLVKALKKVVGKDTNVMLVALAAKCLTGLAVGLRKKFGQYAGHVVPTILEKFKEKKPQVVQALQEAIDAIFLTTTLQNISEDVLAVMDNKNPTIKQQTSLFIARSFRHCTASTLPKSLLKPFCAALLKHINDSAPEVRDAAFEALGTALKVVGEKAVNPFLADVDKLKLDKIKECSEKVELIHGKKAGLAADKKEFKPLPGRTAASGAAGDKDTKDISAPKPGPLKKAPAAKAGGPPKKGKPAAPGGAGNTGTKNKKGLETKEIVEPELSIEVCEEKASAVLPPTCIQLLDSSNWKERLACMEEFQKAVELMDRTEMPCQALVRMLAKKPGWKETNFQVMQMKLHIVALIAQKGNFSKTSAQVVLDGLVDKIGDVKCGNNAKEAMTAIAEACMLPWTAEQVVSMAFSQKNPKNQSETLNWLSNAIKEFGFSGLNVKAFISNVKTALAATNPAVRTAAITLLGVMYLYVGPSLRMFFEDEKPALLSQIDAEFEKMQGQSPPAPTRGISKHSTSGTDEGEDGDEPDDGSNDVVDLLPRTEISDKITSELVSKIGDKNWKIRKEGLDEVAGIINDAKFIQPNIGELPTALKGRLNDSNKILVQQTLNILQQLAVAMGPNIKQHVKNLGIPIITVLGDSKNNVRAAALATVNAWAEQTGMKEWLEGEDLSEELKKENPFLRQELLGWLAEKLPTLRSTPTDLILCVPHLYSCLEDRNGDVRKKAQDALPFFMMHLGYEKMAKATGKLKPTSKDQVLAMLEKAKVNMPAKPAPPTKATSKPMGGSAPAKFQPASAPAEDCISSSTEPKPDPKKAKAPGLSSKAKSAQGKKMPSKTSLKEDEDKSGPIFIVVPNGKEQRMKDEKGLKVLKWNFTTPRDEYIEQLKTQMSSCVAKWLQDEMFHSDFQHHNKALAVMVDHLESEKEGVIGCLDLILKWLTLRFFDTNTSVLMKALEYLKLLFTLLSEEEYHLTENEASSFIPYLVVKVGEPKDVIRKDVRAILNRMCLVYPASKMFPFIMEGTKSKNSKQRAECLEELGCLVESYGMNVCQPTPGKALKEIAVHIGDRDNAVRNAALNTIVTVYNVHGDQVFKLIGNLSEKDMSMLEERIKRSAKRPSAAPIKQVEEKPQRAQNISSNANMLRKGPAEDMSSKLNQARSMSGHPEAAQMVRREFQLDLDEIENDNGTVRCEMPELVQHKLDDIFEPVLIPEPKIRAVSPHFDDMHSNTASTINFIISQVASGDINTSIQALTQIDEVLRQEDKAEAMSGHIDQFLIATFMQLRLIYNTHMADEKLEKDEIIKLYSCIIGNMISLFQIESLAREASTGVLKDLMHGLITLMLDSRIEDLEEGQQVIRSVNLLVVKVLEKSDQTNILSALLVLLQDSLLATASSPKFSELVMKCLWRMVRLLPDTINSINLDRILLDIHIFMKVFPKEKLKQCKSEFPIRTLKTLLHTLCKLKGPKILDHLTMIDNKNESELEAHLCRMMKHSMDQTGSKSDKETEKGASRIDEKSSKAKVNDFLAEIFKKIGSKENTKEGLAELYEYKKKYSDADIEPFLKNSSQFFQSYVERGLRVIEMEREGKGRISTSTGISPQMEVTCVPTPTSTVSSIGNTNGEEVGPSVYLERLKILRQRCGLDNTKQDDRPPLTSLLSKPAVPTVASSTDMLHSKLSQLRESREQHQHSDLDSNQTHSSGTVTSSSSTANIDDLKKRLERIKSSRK
Chain of UniProt Q16850 (Q16850 whole entry, looked up): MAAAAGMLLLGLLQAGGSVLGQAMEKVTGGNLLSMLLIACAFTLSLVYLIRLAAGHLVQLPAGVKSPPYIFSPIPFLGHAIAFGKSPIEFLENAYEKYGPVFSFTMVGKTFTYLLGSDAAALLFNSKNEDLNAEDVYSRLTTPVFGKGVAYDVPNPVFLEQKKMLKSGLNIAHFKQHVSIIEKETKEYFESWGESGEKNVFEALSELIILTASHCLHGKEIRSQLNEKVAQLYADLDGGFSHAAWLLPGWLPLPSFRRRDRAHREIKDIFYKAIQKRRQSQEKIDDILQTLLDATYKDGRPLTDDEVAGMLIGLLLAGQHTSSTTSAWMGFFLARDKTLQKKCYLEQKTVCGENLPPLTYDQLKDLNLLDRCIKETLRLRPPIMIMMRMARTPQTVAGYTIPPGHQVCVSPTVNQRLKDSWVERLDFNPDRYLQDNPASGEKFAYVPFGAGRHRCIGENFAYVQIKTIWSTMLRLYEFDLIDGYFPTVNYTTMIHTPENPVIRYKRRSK
Chain of UniProt Q9NPI6 (Q9NPI6 whole entry, looked up): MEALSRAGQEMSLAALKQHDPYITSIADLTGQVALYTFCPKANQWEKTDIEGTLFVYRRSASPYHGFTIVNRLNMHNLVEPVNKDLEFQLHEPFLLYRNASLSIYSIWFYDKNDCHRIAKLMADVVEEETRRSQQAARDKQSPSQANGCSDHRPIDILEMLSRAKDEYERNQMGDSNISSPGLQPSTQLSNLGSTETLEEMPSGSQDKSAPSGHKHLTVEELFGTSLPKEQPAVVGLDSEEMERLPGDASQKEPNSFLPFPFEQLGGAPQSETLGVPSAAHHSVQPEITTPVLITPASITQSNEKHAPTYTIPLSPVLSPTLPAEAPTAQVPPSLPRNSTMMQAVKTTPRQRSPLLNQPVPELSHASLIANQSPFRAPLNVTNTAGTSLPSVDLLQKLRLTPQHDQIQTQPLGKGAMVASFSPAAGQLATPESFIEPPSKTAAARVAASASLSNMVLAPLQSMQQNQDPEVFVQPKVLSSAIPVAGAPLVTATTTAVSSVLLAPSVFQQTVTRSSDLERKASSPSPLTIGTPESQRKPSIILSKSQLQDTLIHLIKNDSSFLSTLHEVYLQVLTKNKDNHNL

Target	log2 fold change [1]	log2 fold change [2]	log2 fold change [3]	log2 fold change [4]	log2 fold change [5]	log2 fold change [6]	log2 fold change [7]	log2 fold change [8]	log2 fold change [9]	log2 fold change [10]	log2 fold change [11]	log2 fold change [12]	log2 fold change [13]	log2 fold change [14]	log2 fold change [15]	log2 fold change [16]	log2 fold change [17]	log2 fold change [18]	log2 fold change [19]	log2 fold change [20]
CKAP5 (UniProt Q14008)	-0.023	-0.013	0.003	-0.002	-0.021	0.022	-0.016	-0.033	0.005	0.025	0.008	-0.076	0.019	0.008	0.003	0.013	0.074	0.012	0.007	-0.005
COG5 isoform 2 (UniProt Q9UP83)	0.001	0.06	-0.116	-0.056	-0.084	-0.007	-0.02	0.01	0.057	0.08	0.02	-0.051	0.04	-0.005	-0.015	-0.025	-0.037	-0.012	-0.053	0.027
CIAO2A (UniProt Q9H5X1)	-0.028	-0.032	0.094	-0.042	-0.007	0.026	0.233	-0.203	0.033	0.034	0.034	0.04	0	-0.002	0.109	0.026	-0.052	0.089	0.009	0.088
CUX1 isoform 3 (UniProt P39880)	0.059	-0.012	-0.011	0.028	-0.004	-0.006	0.107	-0.152	0.018	0.029	-0.03	0.003	0.055	-0.006	0.005	0	0	0.067	-0.042	0.014
CYP24A1 (UniProt Q07973)	0.065	-0.01	-0.055	0.166	0.006	-0.212	-0.499 (active)	0.268	0.056	0	-0.258	0.163	-0.021	-0.158	0.226	0.011	0.043	0.049	0.13	-0.05
CLASP1 (UniProt Q7Z460)	0.025	0.013	0.048	-0.03	-0.018	0.039	-0.043	0.042	0.028	-0.022	-0.057	-0.032	-0.005	-0.037	-0.006	0.058	0.009	0.036	-0.001	0.018
CLUH, A0A494C0R8	-0.11	0.027	-0.092	0.097	-0.005	0	0.59 (active)	-0.047	0.03	0.051	0.076	-0.08	-0.015	-0.184	-0.049	-0.089	0.054	-0.05	0.005	0.138
CLPTM1L (UniProt Q96KA5)	-0.006	0.049	0.079	0.067	-0.043	0.012	-0.099	0.016	0.049	-0.001	0.001	-0.064	-0.131	0.015	-0.204	0.021	-0.029	0.054	-0.097	0.011
DHCR7 (UniProt Q9UBM7)	-0.02	0.004	0.029	-0.061	-0.036	0.025	-0.033	-0.069	0.017	-0.041	-0.008	-0.038	-0.008	0.016	-0.031	0.019	0.037	0.029	-0.008	-0.035
CLIC2 (UniProt O15247)	-0.004	0.007	-0.039	-0.014	-0.011	-0.006	-0.064	-0.005	0.015	0	0.002	-0.002	0.034	0.03	0.024	-0.016	0.018	0.02	-0.014	-0.038
DCP1A (UniProt Q9NPI6)	0.023	0.017	-0.066	0.077	-0.055	0.029	-0.082	0.059	-0.006	-0.053	-0.002	0	0.003	0.033	0	0.006	-0.046	-0.074	0.026	0.022
CYP51A1 (UniProt Q16850)	-0.014	-0.007	-0.011	0.053	0.01	-0.02	-0.103	-0.066	-0.043	0.001	-0.017	0.007	0.005	-0.001	0.023	-0.019	0.09	0.019	0.053	0
DIAPH1 (UniProt O60610)	-0.002	-0.007	0.006	-0.001	-0.002	0.009	0.091	-0.042	-0.006	-0.001	0.03	0	-0.003	-0.018	-0.013	0.003	0.051	0.005	0.006	-0.001
DDX20 (UniProt Q9UHI6)	-0.058	0.018	0.011	-0.087	-0.061	0.036	-0.037	-0.094	0.036	0.004	0.042	-0.213	-0.001	-0.03	-0.026	0.076	0.01	0.016	-0.006	0.025
DES (UniProt P17661)	0.084	0.008	-0.001	0.045	0.058	-0.026	-0.434 (active)	0.149	0.106	-0.012	-0.144	0.091	-0.023	-0.056	0.26	0	-0.029	-0.017	0.117	0.04
COX20 isoform 2 (UniProt Q5RI15)	0.011	-0.011	-0.329	0.144	0.021	-0.015	0.623 (active)	-0.232	-0.015	0.001	0.102	-0.012	0.01	-0.007	0.06	-0.103	0.022	0.001	-0.033	-0.009
